The panel holds about 83,000 compounds, 20% with a hit somewhere; the sample as a whole holds those more often.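 For each line, cells grew in 96-well plates with the test compound present at a single concentration for 48 hours.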 Values without a mark were called inactive. The source made the active and inactive calls.

The experiment relates to HT29 colon. In words: NCI-60 one-dose screen, 48 h (100 = growth as untreated, 0 = no growth, -100 = all killed). As to conditions: 10 µM unless noted. As to the method:
Growth inhibition of the HT29 human tumor cell line is measured as a screen for anti-cancer activity. Cells are grown in 96 well plates and exposed to the test compound for 48 hours. Compounds are tested at a single concentration, which is 10^-5 M for most compounds. The reported endpoint is percent growth (GI% or GIPRCNT), where numbers from 0 - 100% represent growth inhibition, and numbers from -100% - 0 represent cell death. For example, a value of 40 represents 60% growth inhibition. A value of 0 means no net growth occurred over the course of the experiment. A value of -40 indicates 40% of cells at the beginning of the experiment died by the end of the experiment. A value of -100 means all cells are dead at the end of the experiment.
NCI-60 Human Tumor Cell Lines Screen was performed using the standard one-dose NCI protocol, which is described in more detail at https://dtp.cancer.gov/discovery_development/nci-60/default.htm.
Compounds with GIPRCNT values below 10 were considered active. Activity score was based on GIPRCNT using the following formula: […]
Score is 0 for GIPRCNT values of 100 or above, 50 for GIPRCNT values of 0, and 100 for GIPRCNT values of -100.
Turning to `CCCCCCNC(=O)Oc1ccc(/C(=C(/C)c2ccc(Cl)cc2)c2ccc(OCCN3CCCC3)cc2)cc1`, the growth was -17.7% (active).
With `C/C(=N/Nc1nc(N/N=C(/C)c2ccc([N+](=O)[O-])cc2)nc(N2CCOCC2)n1)c1ccc([N+](=O)[O-])cc1` the figure was 80.6%; with `NC(=O)c1c(NC(=O)c2cccc(C(F)(F)F)c2F)sc2c1CCC(=O)C2`, 8.55% (active).
`O=C(NCCCNc1cc(-c2cn(-c3ccccc3)nc2-c2cccc(O)c2)ccn1)Nc1cc(C(F)(F)F)cc(C(F)(F)F)c1`: the growth is 31.7%.
With `CCCCCCCCCC[C@@H](C)[C@@H]1CC(=O)N[C@H]([C@@H](C)O)C(=O)N[C@@H](C)C(=O)N[C@H](C)C(=O)N[C@@H](CCC(N)=O)C(=O)N[C@H](Cc2ccc(O)cc2)C(=O)N[C@@H](C(C)CC)C(=O)O1` (stereo not given in full) the figure was 68.3%; with `Cc1nn(-c2ccc(Br)cc2)c2nc(CCl)[nH]c(=O)c12`, 104%.
For `O=C1c2c(c3c4cc(Br)ccc4[nH]c3c3ccc4ccccc4c23)C(=O)N1CCN1CCCCC1`, the growth was 10.3%.
With `Cn1cc(-c2nn3cc(-c4ccncc4)nc3s2)c2cc(Cl)ccc21` the figure was 4.2% (active).
Take `CCOC(=O)c1c(NCC(=O)Nc2ccc(Br)cc2)sc2c1CCCC2`: the growth was 25.7%.
With `CCN1C/C(=N\S(=O)(=O)c2ccccc2)N(CC)C1=S` the figure was 108%.
As for `C#CCOc1ccc(/C=N/Nc2nc(-c3cc(Cl)ccc3Cl)cs2)cc1`, the growth is 110%.
For the compound `O=c1[nH]c(CCl)nc2c1cnn2-c1ccccc1`, the growth is 115%.
Turning to `C=CCn1c(SCC(=O)Nc2cccc(C(=O)/C=C/c3ccc(OC)c(OC)c3)c2)nc2ccccc2c1=O`, the growth is 95%.
Take `O=C(O)c1ccc(-n2cc(CNc3ccc(F)cc3)c(-c3ccc(C(F)(F)F)cc3)n2)cc1`: the growth is 96.9%.
The figure for `C#C[C@]1(O)CC[C@H]2[C@@H]3CC=C4c5sc(Nc6cccc(Cl)n6)nc5CC[C@]4(C)[C@H]3CC[C@@]21C` is 3.69% (active); for `C=C(C)C(=O)O[C@H]1C[C@@]2(C)OC(=CC2=O)/C(C)=C\[C@H]2OC(=O)C(=C)[C@H]12` it is 1.99% (active); for `IP(CCCSc1n(Cc2ccc3ccccc3c2)c(-c2ccccc2)c(-c2ccccc2)[n+]1Cc1ccc2ccccc2c1)(c1ccccc1)(c1ccccc1)c1ccccc1` it is 2.7% (active).
In the case of `COc1cc(/C=N/n2cnc3oc(-c4ccccc4)cc3c2=N)cc(CN2CCN(C)CC2)c1O`, the growth is 48.3%.
The figure for `CCC(CC)n1c(=O)c(SC2=NC3C(NN2)N(CC)C(=O)N3CC)c(C(=O)O)c2ccccc21` (stereo not given) is 2.44% (active); for `CC(=O)Nc1ccc(NC(=O)Nc2cccc(-c3nc(-c4ccc(NC(=O)c5cccnc5)cc4Cl)no3)c2)cc1C(F)(F)F` it is -41% (active); for `CCc1ccc(NC(=O)N[C@@H](Cc2cc(F)cc(F)c2)C(=O)N[C@@H]2C(=O)N3CCC[C@H]3C(=O)N3CCO[C@H](C)[C@H]3C(=O)N[C@@H](CO)C(=O)N3C[C@H](C)C[C@H]3C(=O)O[C@H]2C)c(F)c1` it is 30.5%.
With `O=S(=O)(Nc1ccc(C2CC2)cc1)c1ccc(-c2cnc(C3CC3)o2)cc1` the figure was 38.4%.
With `Clc1ccc(-c2nc3ccc(/C(=N\N=C\c4ccccc4)c4ccccc4)cc3[nH]2)cc1` the figure was 71.7%.
In the case of `COc1ccc(-c2nnc(/N=C3/C(=O)Nc4ccc(Br)cc43)o2)cc1`, the growth was 113%.
As for `O=C1Nc2ccc(Cl)cc2/C1=C/c1ccc(OCc2ccc(Br)cc2F)cc1`, the growth was 104%.
Turning to `COc1cc(C2CC(c3ccc(Nc4nc(NCCO)nc(Nc5ccc(Cl)cc5)n4)cc3)=Nc3c(N)nc(N)nc3N2)cc(OC)c1OC` (stereo not given), the growth is 60.9%.
The figure for `CCN1C(=O)N(CC)C2C1NN=C1SC(c3ccccc3)=CC(=O)N12` (stereo not given) is -8.74% (active); for `CC1(C)CC[C@]2(C(=O)N3CCCN(CC#N)CC3)CC[C@]3(C)C(=CC[C@@H]4[C@@]5(C)CC[C@H](O)C(C)(C)[C@@H]5CC[C@]43C)[C@H]2C1` it is 34.7%; for `CCC(CC)N1C(=O)/C(=c2\sc3n(c2=O)C2C(NN=3)N(CC)C(=O)N2CC)c2ccccc21` (stereo not given) it is 5.44% (active).
The figure for `CC1OC(O[C@@H]2[C@H](O)C(CO)OC(O[C@H]3COC(O[C@H]4CC[C@]5(C)[C@H]6CC[C@]78OC[C@@]9(CC[C@](C)(C=O)C[C@H]97)C(=O)C[C@@]8(C)[C@]6(C)CC[C@H]5C4(C)C)[C@@H](O)[C@@H]3O)[C@H]2OC2OC[C@@H](O)[C@@H](O)[C@@H]2O)[C@@H](O)[C@@H](O)[C@H]1O` (stereo not given in full) is 97.1%.
With `COc1ccc(C2CC(c3ccc(Nc4nc(NCCO)nc(Nc5ccc(Cl)cc5)n4)cc3)=Nc3c(N)nc(N)nc3N2)cc1` (stereo not given) the figure was 54.8%; with `Cn1cc(-c2nnc(N)nc2-c2cn(C)c3ccc(F)cc23)c2cc(F)ccc21`, 63.3%; with `Cc1ccc(Nc2ncnc3c2c(C)nn3-c2ccc([N+](=O)[O-])cc2)cc1`, 80.3%.
On to `CCNC(=O)Oc1ccc(/C(=C(/C)c2ccc(Cl)cc2)c2ccc(OCCN(C)C)cc2)cc1`, for which the growth is 15.2%.
The figure for `O=C(Nc1cccc(Cl)c1)Nc1nc2ccc(-c3cccc4ccccc34)cc2s1` is 49.4%; for `CCC(C)[C@H]1OC(=O)[C@H](C(C)C)N(C)C(=O)[C@@H](C(C)C)OC(=O)[C@H](C(C)C)N(C)C(=O)[C@@H](C(C)CC)OC(=O)[C@H](C(C)C)N(C)C1=O` (stereo not given in full) it is 6.93% (active); for `CCN1C(=O)N(CC)C2SC(N/N=C/c3ccc(F)cc3)=NC21` (stereo not given) it is 3.77% (active).
As to `C=C1C(=O)O[C@@H]2C[C@@H](C)/C=C\C(=O)[C@](C)(OC(C)=O)C[C@H](OC(=O)/C(C)=C\C)[C@@H]12`, the growth is -48.6% (active).
As to `O=C(COc1cccc2cccnc12)Nc1ccc(C(=O)/C=C/c2ccc(Cl)cc2)cc1`, the growth is 86.5%.
With `Cc1nn(-c2ccccc2)c2nc(CCl)[nH]c(=O)c12` the figure was 106%.

Values taken from PubChem BioAssay (NCI).
